This is one part of a sample in which the strongest signals are shown more often than they occur.
Tests used:
Experiment in all cases: glycan array binding signal (z-score within array); higher = stronger binding
Settings in all cases: glycan notation: IUPAC condensed, linker removed
[1] = biological target: Fuc(a1-2)Gal(b1-4)GlcNAc
Procedure, shortened: (§1)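 Arrays were curated from the Consortium for Functional Glycomics database, 3228 in total, and kept only where the protein sequence was available. Binding is expressed as a within-array Z-score. This score was averaged across arrays of the same protein sequence at different concentrations or buffers and across linkers, and negative values can be read as non-binding.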

[2] = biological target: Fuc(a1-2)Gal(b1-4)GlcNAc(b1-3)Gal(b1-4)GlcNAc(b1-3)Gal(b1-4)GlcNAc
Procedure, shortened: as §1

[3] = biological target: Fuc(a1-2)Gal(b1-4)GlcNAc6S
Procedure, shortened: as §1

[4] = biological target: Fuc(a1-2)[Gal(a1-3)]Gal
Procedure, shortened: as §1

[5] = biological target: Gal(a1-3)Gal(b1-4)[Fuc(a1-3)]GlcNAc
Procedure, shortened: as §1

[6] = biological target: Gal(b1-2)Gal
Procedure, shortened: as §1

[7] = biological target: Gal(b1-3)[Fuc(a1-4)]GlcNAc(b1-3)Gal(b1-4)GlcNAc
Procedure, shortened: as §1

[8] = biological target: Gal(b1-3)[Fuc(a1-4)]GlcNAc(b1-3)Gal(b1-4)[Fuc(a1-3)]GlcNAc
Procedure, shortened: as §1

[9] = biological target: Gal3S(b1-4)Glc6S
Procedure, shortened: as §1

[10] = biological target: Gal3S6S(b1-4)GlcNAc6S
Procedure, shortened: as §1

[11] = biological target: GlcNAc(b1-4)Gal(b1-4)GlcNAc
Procedure, shortened: as §1

[12] = biological target: Man(a1-2)Man(a1-3)[Man(a1-2)Man(a1-6)]Man
Procedure, shortened: as §1

[13] = biological target: Man(a1-2)Man(a1-3)[Man(a1-2)Man(a1-6)]Man(a1-6)[Man(a1-2)Man(a1-2)Man(a1-3)]Man
Procedure, shortened: as §1

[14] = biological target: Neu5Ac(a2-3)Gal(b1-4)[Fuc(a1-3)]GlcNAc(b1-3)Gal
Procedure, shortened: as §1

[15] = biological target: Neu5Ac(a2-3)Gal(b1-4)[Fuc(a1-3)]GlcNAc(b1-6)[Gal(b1-3)]GalNAc
Procedure, shortened: as §1

[16] = biological target: Neu5Ac(a2-6)Gal(b1-4)GlcNAc(b1-2)Man(a1-3)[GlcNAc(b1-2)Man(b1-4)GlcNAc(b1-2)Man(a1-6)]Man(b1-4)GlcNAc(b1-4)GlcNAc
Procedure, shortened: as §1

[17] = biological target: Neu5Ac(a2-8)Neu5Ac(a2-8)Neu5Ac(a2-3)Gal(b1-4)Glc
Procedure, shortened: as §1

B1: Chaperone 60.2 (Mycobacterium tuberculosum), P9WPE7 (protein)
chain: MAKTIAYDEEARRGLERGLNALADAVKVTLGPKGRNVVLEKKWGAPTITNDGVSIAKEIELEDPYEKIGAELVKEVAKKTDDVAGDGTTTATVLAQALVREGLRNVAAGANPLGLKRGIEKAVEKVTETLLKGAKEVETKEQIAATAAISAGDQSIGDLIAEAMDKVGNEGVITVEESNTFGLQLELTEGMRFDKGYISGYFVTDPERQEAVLEDPYILLVSSKVSTVKDLLPLLEKVIGAGKPLLIIAEDVEGEALSTLVVNKIRGTFKSVAVKAPGFGDRRKAMLQDMAILTGGQVISEEVGLTLENADLSLLGKARKVVVTKDETTIVEGAGDTDAIAGRVAQIRQEIENSDSDYDREKLQERLAKLAGGVAVIKAGAATEVELKERKHRIEDAVRNAKAAVEEGIVAGGGVTLLQAAPTLDELKLEGDEATGANIVKVALEAPLKQIAFNSGLEPGVVAEKVRNLPAGHGLNAQTGVYEDLLAAGVADPVKVTRSALQNAASIAGLFLTTEAVVADKPEKEKASVPGGGDMGGMDF
[1]
  glycan array binding signal (z-score): 1.32
[2]
  glycan array binding signal (z-score): -0.159
[3]
  glycan array binding signal (z-score): 4.33
[4]
  glycan array binding signal (z-score): -0.04
[5]
  glycan array binding signal (z-score): -0.652
[6]
  glycan array binding signal (z-score): -0.591
[7]
  glycan array binding signal (z-score): 3.11
[8]
  glycan array binding signal (z-score): -0.254
[9]
  glycan array binding signal (z-score): 4.1
[10]
  glycan array binding signal (z-score): 3.22
[11]
  glycan array binding signal (z-score): -0.93
[12]
  glycan array binding signal (z-score): 1.47
[13]
  glycan array binding signal (z-score): -1.16
[14]
  glycan array binding signal (z-score): -0.716
[15]
  glycan array binding signal (z-score): -0.295
[16]
  glycan array binding signal (z-score): 3.89
[17]
  glycan array binding signal (z-score): -0.208

Source: the supplement of paper PMC8728848
